In the library only some 6% were active in any assay of this set; here they are far more common.
Tau fibril ThT – qHTS for Inhibitors of Tau Fibril Formation, Thioflavin T Binding; recombinant tau K18 P301L, heparin-induced fibrillization, ThT fluorescence; Potency, µM (highest dose often 57.4 µM), most hits filed as inhibitors; actives 2.1% (n = 270,000); also: nearly all actives have a fitted effect of over 55% in size
Target sequence (P10636 561-689 P618L limits assumed): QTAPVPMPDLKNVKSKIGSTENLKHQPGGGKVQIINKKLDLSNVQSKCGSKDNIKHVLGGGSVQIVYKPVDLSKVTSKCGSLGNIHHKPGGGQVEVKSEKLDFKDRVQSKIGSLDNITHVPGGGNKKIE
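Recombinant human tau K18 fragment […] carrying P301L, 15 uM unlabeled plus 0.24 uM Alexa 594-labeled, was fibrillized with 20 uM heparin in 100 mM sodium acetate pH 7 for 6 hr at 37 C; 30 uM ThT fluorescence read after 1 hr.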
Sfp PPTase inh – qHTS Assay for Inhibitors of Bacillus subtilis Sfp phosphopantetheinyl transferase (PPTase); 4'-phosphopantetheinyl transferase ffp (Bacillus subtilis), Q9F4F7; Biochemical Sfp PPTase activity, qHTS; Potency, µM, usual class: inhibitors; actives 3.5% (n = 310,000);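 also: the enzyme is Sfp with the accession as filed and its product quenches rhodamine fluorescence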
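After 15 min at room temperature with compound, 15 nM Sfp received 5 uM rhodamine-CoA plus 12.5 uM BHQ-2-ybbR (50 mM Hepes pH 7.6, 10 mM MgCl2). Rate came from the fluorescence difference over 30 min, ex 525/em 598 nm.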
VDR inhibitor – Inhibitors of the vitamin D receptor (VDR): qHTS | Vitamin D3 receptor (Homo sapiens), P11473 | actives 0.93% (n = 400,000) | Potency, µM, actives largely listed as inhibitors | VDR-SRC2-3 peptide fluorescence polarization, 2 h
Target sequence (P11473 whole entry, looked up): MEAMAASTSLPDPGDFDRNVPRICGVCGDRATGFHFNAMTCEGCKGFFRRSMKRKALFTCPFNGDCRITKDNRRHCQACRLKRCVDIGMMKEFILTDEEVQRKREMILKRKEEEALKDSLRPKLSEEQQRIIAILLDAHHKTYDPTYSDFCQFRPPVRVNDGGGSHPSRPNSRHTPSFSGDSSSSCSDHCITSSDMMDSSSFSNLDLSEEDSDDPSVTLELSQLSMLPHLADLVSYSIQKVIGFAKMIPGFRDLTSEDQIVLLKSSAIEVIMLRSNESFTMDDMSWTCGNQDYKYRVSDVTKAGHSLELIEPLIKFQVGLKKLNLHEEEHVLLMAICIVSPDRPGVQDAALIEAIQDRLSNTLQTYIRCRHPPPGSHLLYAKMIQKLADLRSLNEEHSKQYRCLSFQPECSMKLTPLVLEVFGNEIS
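Signal is fluorescence polarization, reporting how far test compounds block the interaction of VDR with the SRC2-3 coregulator peptide after a 2 h room-temperature incubation.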
Tau fluor counter – Counterscreen qHTS for Inhibitors of Tau Fibril Formation, Fluorescence Polarization; tau K18 P301L Alexa594 fluorescence, heparin fibrillization; Potency, µM (series often up to 57.7 µM); actives 0.93% (n = 280,000); AID 1463, 2008; also: nearly all actives have a fitted effect of over 55% in size
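Human K18 P301L tau (15 uM unlabeled plus 0.24 uM Alexa 594-labeled, final) in 100 mM sodium acetate pH 7 was mixed with compound and 20 uM heparin and incubated 6 hr at 37 C.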
PLK1 PBD block – qHTS for Inhibitors of PLK1-PDB (polo-like kinase 1 - polo-box domain): Primary Screen; Serine/threonine-protein kinase PLK1 (Homo sapiens), P53350; Plk1 PBD binding of FITC phosphopeptide, fluorescence polarization; Potency, µM, usual class: inhibitors; actives 2.8% (n = 360,000); AID 720504, 2013; also: series mostly up to about 57 µM; nearly all actives have a fitted effect of over 65% in size
Tau FP inhib – qHTS for Inhibitors of Tau Fibril Formation, Fluorescence Polarization. K18 P301L tau heparin fibrillization, Alexa594 FP, 6 h. Potency, µM (top dose mostly 57.7 µM), actives largely listed as inhibitors. actives 0.39% (n = 280,000). AID 1468, 2008; also: nearly all actives have a fitted effect of over 55% in size
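Heparin (20 uM) drove fibril formation of recombinant tau K18 P301L, 15 uM unlabeled with 0.24 uM Alexa 594 label, for 6 hr at 37 C in 100 mM sodium acetate pH 7. Fluorescence polarization (555/632 nm) read 1 hr after 30 uM ThT.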
tau sediment – Sedimentation Assay for Inhibitors of Tau Fibrillization | shares compounds with Tau fibril ThT | recombinant tau K18 P301L (four-repeat tau fragment), sedimentation SDS-PAGE densitometry | inhibition, % at 100 µM | actives 50% (n = 110) | AID 1720, 2009; in the data active = inhibition above about 40%; inconclusive = no clear call, values can overlap the other calls; inactive = below about 18%
Sfp inh conf – Confirmation qHTS Assay for Inhibitors of Bacillus subtilis Sfp phosphopantetheinyl transferase (PPTase); shares compounds with Sfp PPTase inh; Potency, µM (top dose mostly 114 µM), usual class: inhibitors; Sfp PPTase enzymatic assay, qHTS titration; actives 79% (n = 380)
Target sequence (Q9F4F7 whole entry, looked up): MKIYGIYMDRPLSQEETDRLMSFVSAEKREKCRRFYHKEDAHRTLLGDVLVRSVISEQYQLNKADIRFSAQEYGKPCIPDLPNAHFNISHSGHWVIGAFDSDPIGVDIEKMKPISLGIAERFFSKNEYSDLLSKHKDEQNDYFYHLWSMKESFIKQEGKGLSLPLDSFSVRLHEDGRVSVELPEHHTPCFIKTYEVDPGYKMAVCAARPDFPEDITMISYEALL
Sfp gel assay – Gel-Based Assay for Inhibitors of Bacillus subtilis Sfp phosphopantetheinyl transferase (PPTase) | shares compounds with Sfp PPTase inh | purified Sfp, gel-based phosphopantetheinylation read-out | Potency, µM, most hits filed as inhibitors | actives 20% (n = 210) | AID 2707, 2010;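 active = potency below 100 µM; inconclusive = dose-dependent response but potency above 100 µM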;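 also: potency is an IC50 for inhibitors of Sfp transfer activity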
VDR inh confirm – qHTS for Inhibitors of the vitamin D receptor (VDR): Hit Validation in Primary Screen. shares compounds with VDR inhibitor. VDR-coactivator inhibition assay, qHTS confirmation. Potency, µM, usual class: inhibitors. actives 89% (n = 840). AID 602199, 2012
VDR FP – qHTS for Inhibitors of the vitamin D receptor (VDR): Hit Validation using a Fluorescein Assay; shares compounds with VDR inhibitor; VDR-coactivator binding, fluorescein fluorescence polarization; Potency, µM (top dose mostly 57.1 µM), hits mostly inhibitors; actives 48% (n = 840)
VDR bla – qHTS for Inhibitors of the vitamin D receptor (VDR): Hit Validation using a Beta-Lactamase Assay; actives 23% (n = 840); AID 602202, 2012; Potency, µM (titrated, usually from 46.1 µM), actives largely listed as inhibitors; VDR beta-lactamase reporter cells, FRET ratio; cells co-treated with VDR agonist LG190178; shares compounds with VDR inhibitor
VDR cytotox – qHTS for Inhibitors of the vitamin D receptor (VDR): Hit Validation using a Cytotoxicity Assay | actives 18% (n = 840) | AID 602204, 2012 | cytotoxicity counter-screen, cell viability, qHTS | shares compounds with VDR inhibitor | Potency, µM (titrated, usually from 48.3 µM), usual class: cytotoxic; also: nearly all actives have a fitted effect of over 75% in size
Of the large screens only hits and unclear results are named; the others gave an inactive call (follow-up assays come after a bar, where shown); ! = repeats disagree. Unless noted, calls follow the shape of the dose curve; as a rule, active = well fitted curve in the direction sought with a large enough effect; inconclusive = small, poorly fitted or top-dose-only effect, or another doubt; inactive = no such curve, though single readings can be large; an effect the other way counts as inactive or inconclusive.

COc1ccc(-c2cc3nc(-c4ccc(Br)cc4)cc(C(F)(F)F)n3n2)cc1	none (no result: Sfp PPTase inh, PLK1 PBD block)
COc1ccc(COc2cc(-c3cccc(OC)c3)nc3ccc(NC(=O)c4ccc(OC)cc4)cc23)cc1	Tau fibril ThT inconclusive, Tau fluor counter inconclusive, Tau FP inhib inconclusive
CCOC(=O)c1c(NC(=O)c2ccccc2)sc2c1CCc1ccccc1-2	Tau fibril ThT inconclusive, Sfp PPTase inh 1.26µM, VDR inhibitor 70.8µM, PLK1 PBD block 6.7µM, Tau FP inhib inconclusive | Sfp inh conf 13.2µM
O=C(Nc1cccs1)Nc1ccccc1Br	Tau fluor counter inconclusive, Tau FP inhib inconclusive
COc1cccc(N2CCN(C(=O)c3cnn(-c4ccccc4Cl)c3C3CCN(C(=O)OC(C)(C)C)CC3)CC2)c1	none (no result: Sfp PPTase inh, PLK1 PBD block)
O=C(NCCCN1CCOCC1)c1sc2cc([N+](=O)[O-])ccc2c1Cl	Tau fibril ThT 28µM, Sfp PPTase inh 0.89µM, VDR inhibitor inconclusive, PLK1 PBD block 1.1µM, Tau FP inhib inconclusive | Sfp inh conf 2.4µM
CC1=CSC2=NC(=O)/C(=C\c3cccn3-c3ccc([N+](=O)[O-])cc3)C(=N)N12	Tau fibril ThT inconclusive, Sfp PPTase inh 1µM | Sfp inh conf 37.3µM | Sfp gel assay inactive
O=C(CSc1nnc(SCC(=O)c2ccco2)s1)c1ccco1	Sfp PPTase inh 14µM, PLK1 PBD block 17µM | Sfp inh conf 47µM | Sfp gel assay inconclusive
Cc1c(Cl)c(C(F)F)nn1CC(=O)NC1C(=O)N2C(C(=O)O)=C(CSc3nnnn3C)CSC12 (stereo not given)	Tau fibril ThT inconclusive, Sfp PPTase inh inconclusive, VDR inhibitor inconclusive, PLK1 PBD block inconclusive, Tau FP inhib inconclusive
COc1ccc(OC)c(Nc2nc(=O)c3cccnc3s2)c1	Tau fibril ThT inconclusive, Sfp PPTase inh 2.8µM, VDR inhibitor 45µM, PLK1 PBD block 6.7µM, Tau FP inhib inconclusive | Sfp inh conf 19µM
c1ccc(-c2ccncc2)nc1	none (no result: Tau fibril ThT, Sfp PPTase inh, Tau fluor counter, Tau FP inhib)
CCOC(=O)c1nn(-c2ccc(F)cc2)c(=O)c2c(N)scc12	Sfp PPTase inh 50.1µM, VDR inhibitor 7.94µM, PLK1 PBD block inconclusive | tau sediment 64.0 | VDR inh confirm 26.7 | VDR FP inconclusive | VDR bla inactive | VDR cytotox inactive
O=C(CCN1C(=O)/C(=C\c2cccs2)SC1=S)Nc1ccccn1	Tau fibril ThT inconclusive
O=C(CCn1c(SCC(=O)NCc2ccco2)nc2ccccc2c1=O)NCCc1ccccc1	none
CCOC(=O)c1nn(-c2ccc(C)cc2)c(=O)c2c(N)scc12	Tau fibril ThT 14.1µM, Sfp PPTase inh 3.55µM, VDR inhibitor 12.6µM, Tau fluor counter inconclusive, Tau FP inhib inconclusive | tau sediment inconclusive | Sfp inh conf 18.7µM
C=CCN1CCc2nc(N)sc2CC1	Tau fibril ThT inconclusive, Sfp PPTase inh 56µM!, VDR inhibitor inconclusive, Tau FP inhib inconclusive | Sfp inh conf 59µM | Sfp gel assay inconclusive
CCc1ccc(CNC(=O)C2CCCN(S(=O)(=O)N(CC)c3ccccc3)C2)cc1 (stereo not given)	none (no result: Tau fibril ThT, Tau fluor counter, Tau FP inhib)
CCN1CCN(C(=S)c2ccc(OC)cc2)CC1	Sfp PPTase inh 11.2µM, PLK1 PBD block 9.47µM | Sfp inh conf 14.8µM | Sfp gel assay inactive
CCN(CC)CCN1C2=C(C(=O)CC(C)(C)C2)C(c2cccc(F)c2)C2=C1CC(C)(C)CC2=O	none
CN(Cc1ccccc1F)c1cc2c(c3c1ccn3C)C1CCC2C1 (stereo not given)	none (no result: Tau fibril ThT, Sfp PPTase inh, VDR inhibitor, Tau fluor counter, Tau FP inhib)
O=c1c2ccccc2nc(SCc2ccccc2)n1Cc1ccco1	none
CC(C)CC(=O)Nc1ccc2nc(SCC(=O)N3CCc4ccccc43)sc2c1	Tau FP inhib inconclusive (no result: Sfp PPTase inh, PLK1 PBD block)
CCc1cccc(NC(=O)CN2Cc3ccccc3C2=O)c1	none (no result: Sfp PPTase inh, PLK1 PBD block)
COc1ccccc1N1CCN(C(=O)c2oc3cc(C)cc(C)c3c2C)CC1	Tau fibril ThT inconclusive, Sfp PPTase inh 2µM | Sfp inh conf 46.9µM | Sfp gel assay inactive
COc1ccccc1C1=Nn2c(nnc2-c2cccc(OC)c2OC)SC1	none (no result: Tau fibril ThT, VDR inhibitor, Tau fluor counter, PLK1 PBD block, Tau FP inhib)
CCOC(=O)Cc1nnc(NC(=O)c2ncn[nH]2)s1	Sfp PPTase inh 14µM | Sfp inh conf inactive | Sfp gel assay inactive
CCOC(=O)c1c(N2C(=O)CC(Sc3ccccc3C(=O)O)C2=O)sc2c1CCCC2 (stereo not given)	Tau fibril ThT inconclusive, Sfp PPTase inh 3.5µM | Sfp inh conf 42µM

High-throughput results from PubChem BioAssay.
